Data published in PubChem BioAssay (NCI).
Compounds without any hit were thinned out: in the full panel of roughly 83,000, 20% have a hit.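 Assay: single dose, 48 h. Readout: percent growth (0 = no net growth; negative = cell death). Active: <10.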 Calls of active or inactive are those of the source.

What follows are compounds tested on MDA-MB-468 breast (assay: NCI-60 one-dose screen, 48 h (100 = growth as untreated, 0 = no growth, -100 = all killed)). Conditions: 10 µM unless noted.
In the case of `COc1ccc(-c2ccc(NC(=O)Nc3ccc(Cl)c(C(F)(F)F)c3)c(C)n2)cc1`, the growth is reported as 38.5% (inactive). In the case of `COc1ccc(-c2nsc3c2NC(=O)CC3c2ccc3c(c2)OCO3)cc1` (stereo unspecified), the growth is reported as 10.3% (inactive). With `NCc1c(O)ccc2ccccc12` the growth was 93.9% (inactive). `COc1cc2c(cc1OC)C(Sc1ccc(F)cc1)c1c(nc(N)c(C#N)c1N)O2` (stereo unspecified) was tested, and the growth was -56.4% (active). `O=C1C(c2ccccc2)C2C=CC(C2)N1O` (stereo unspecified) was tested, and the growth was 98.9% (inactive). With `CCC(c1cccc(Br)c1)C(C(=O)O)c1ccc(OC)cc1` (stereo unspecified) the growth was 102% (inactive). With `N#C/C(=C\c1ccc(Br)cc1)n1nnc2cc(F)c(F)cc21` the growth was -6.6% (active). In the case of `Cc1ccnc2c1ccc1c(C)ccnc12`, the growth is reported as -17.8% (active). `COc1cc(CNC(=O)CCCC/C=C/C(C)C)ccc1OCc1nnc(Nc2ccc([N+](=O)[O-])cc2)o1` was tested, and the growth was 53.7% (inactive). With `COc1cc2nc(-c3cccc4cccnc34)nc(NC3CCN(Cc4ccccc4)CC3)c2cc1OC` the growth was -78.5% (active). In the case of `O=C(Nc1cccc(C(F)(F)F)c1)Nc1cccc(C(F)(F)F)c1`, the growth is reported as -6.39% (active). `O=C(Nc1ccc(N2CCOCC2)cc1)Nc1ccc2c(ccn2C(=O)c2cccc(F)c2)c1` was tested, and the growth was 27.5% (inactive). For `COc1ccc(Cn2cc3c(c2-c2cc(OC)c(OC)c(OC)c2)CCc2cnoc2-3)cc1N`, the growth was -10.1% (active). With `O=C(O)c1ccc(-n2cc(CNc3cccc(Cl)c3)c(-c3ccc(F)cc3)n2)cc1` the growth was 109% (inactive). With `C=C(C[C@@](O)(C(=O)Oc1ccccc1)C(=O)C1CCCCC1)c1ccccc1` the growth was 85.3% (inactive). With `CN(C)c1ccc(-c2ccc3[nH]c(=O)nc(-c4ccccc4)c3c2)cn1` the growth was 42.4% (inactive). `O=[N+]([O-])c1cccc(-c2nc3sccn3c2-c2ccnc(NCCCNS(=O)(=O)c3cccc(F)c3)n2)c1` was tested, and the growth was -13.8% (active). For `COc1ccc2c(c1)C(=O)c1c-2c(=O)n(CCCCCCC(=O)NO)c2ccccc12`, the growth was 6.84% (active). `Cc1ccc(S(=O)(=O)OCCN(CCOS(=O)(=O)c2ccc(C)cc2)c2c[nH]c(=O)[nH]c2=O)cc1` was tested, and the growth was 98.5% (inactive). For `COc1cc2nc(Nc3cccc(Cl)c3)nc(N)c2cc1OC`, the growth was 26.8% (inactive). With `COc1cccc(NC(=O)Nc2ccc(Nc3ncnc4[nH]c(C)c(C)c34)cc2)c1` the growth was 112% (inactive). For `O=C1C(Cl)=C(N/N=c2/[nH][nH]/c(=N/NC3=C(Cl)C(=O)c4ccccc4C3=O)c3ccccc23)C(=O)c2ccccc21`, the growth was 62.9% (inactive). In the case of `O=C(NNC(=O)N1c2ccccc2C=Cc2ccccc21)c1ccccc1`, the growth is reported as 98.9% (inactive). In the case of `CCn1c(SCC(=O)c2ccc(Br)cc2)nnc1-c1cc2c([nH]c3ccccc32)c(-c2cccc(O)c2)n1`, the growth is reported as 83.9% (inactive). In the case of `O=C(CBr)OCc1ccc([N+](=O)[O-])o1`, the growth is reported as 109% (inactive). In the case of `O=C(CSc1nc2ccccc2c(=O)n1-c1ccccc1)Nc1ccc(C(=O)/C=C/c2ccc(Cl)cc2)cc1`, the growth is reported as 121% (inactive).
